# Test results taken from the supplement of paper PMC12282887.
# ± gives the standard deviation of the averaged measurements.
# Columns and labels:
# Assay in all cases: promoter activity interaction Z-score (Lux/OD deviation from empty-vector control); higher = stronger promoter induction by the compound
# [1] = system: E. coli BW25113 acrABp lux reporter
# Procedure, shortened: (§1)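 OD600 and luminescence of E. coli BW25113 reporter cultures (40 µl LB Lennox, 384-well plates, 37°C) were measured every 30 min for 12 h. Integration ran over 0–8 h for wild type or 1–9 h for deletion strains, and wells with growth below 10% of the median were dropped. The score is the Z-transformed residual of growth-normalised luminescence fitted against a control.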
# [2] = system: E. coli BW25113 marRABp lux reporter
# Procedure, shortened: as §1
# [3] = system: E. coli BW25113 micFp lux reporter
# Procedure, shortened: as §1
# [4] = system: E. coli BW25113 ompFp lux reporter
# Procedure, shortened: as §1
# [5] = system: E. coli BW25113 robp lux reporter
# Procedure, shortened: as §1
# [6] = system: E. coli BW25113 soxSp lux reporter
# Procedure, shortened: as §1
# [7] = system: E. coli BW25113 tolCp lux reporter
# Procedure, shortened: as §1
# [8] = 2.4 µg/ml, genetic background: wild type
# [9] = 2.4 µg/ml, genetic background: ΔmarA
# [10] = 2.4 µg/ml, genetic background: Δrob
# [11] = 2.4 µg/ml, genetic background: ΔsoxS
# [12] = 4.8 µg/ml, genetic background: wild type
# [13] = 4.8 µg/ml, genetic background: ΔmarA
# [14] = 4.8 µg/ml, genetic background: Δrob
# [15] = 4.8 µg/ml, genetic background: ΔsoxS
# [16] = 9.5 µg/ml, genetic background: wild type
# [17] = 9.5 µg/ml, genetic background: ΔmarA
# [18] = 9.5 µg/ml, genetic background: Δrob
# [19] = 9.5 µg/ml, genetic background: ΔsoxS
# [20] = 19 µg/ml, genetic background: wild type
# [21] = 19 µg/ml, genetic background: ΔmarA
# [22] = 19 µg/ml, genetic background: Δrob
# [23] = 19 µg/ml, genetic background: ΔsoxS
compound,measurement,setting,value
CO[C@@H]1[C@@H](OC(N)=O)[C@@H](O)[C@H](Oc2ccc3c(O)c(NC(=O)c4ccc(O)c(CC=C(C)C)c4)c(=O)oc3c2C)OC1(C)C [Novobiocin],promoter activity interaction Z-score,[1]; [8],0.244 ± 0.011
same,promoter activity interaction Z-score,[1]; [9],-0.347 ± 1.3
same,promoter activity interaction Z-score,[1]; [10],0.848 ± 0.4
same,promoter activity interaction Z-score,[1]; [11],0.546 ± 0.036
same,promoter activity interaction Z-score,[1]; [12],0.442 ± 0.43
same,promoter activity interaction Z-score,[1]; [13],0.136 ± 0.95
same,promoter activity interaction Z-score,[1]; [14],1.49 ± 0.32
same,promoter activity interaction Z-score,[1]; [15],0.39 ± 0.16
same,promoter activity interaction Z-score,[1]; [16],0.927 ± 0.17
same,promoter activity interaction Z-score,[1]; [17],-0.164 ± 0.91
same,promoter activity interaction Z-score,[1]; [18],1.06 ± 0.42
same,promoter activity interaction Z-score,[1]; [19],1.16 ± 0.38
same,promoter activity interaction Z-score,[1]; [20],2.99 ± 1.6
same,promoter activity interaction Z-score,[1]; [21],0.0115
same,promoter activity interaction Z-score,[1]; [22],10.3 ± 1.3
same,promoter activity interaction Z-score,[1]; [23],4.62 ± 1.6
same,promoter activity interaction Z-score,[2]; [8],-0.221 ± 0.081
same,promoter activity interaction Z-score,[2]; [9],-0.11 ± 0.13
same,promoter activity interaction Z-score,[2]; [10],0.0782 ± 0.013
same,promoter activity interaction Z-score,[2]; [11],-0.0478 ± 0.0032
same,promoter activity interaction Z-score,[2]; [12],0.022 ± 0.23
same,promoter activity interaction Z-score,[2]; [13],0.415 ± 0.36
same,promoter activity interaction Z-score,[2]; [14],-0.164 ± 0.31
same,promoter activity interaction Z-score,[2]; [15],-0.107 ± 0.12
same,promoter activity interaction Z-score,[2]; [16],-0.297 ± 0.13
same,promoter activity interaction Z-score,[2]; [17],0.318 ± 0.33
same,promoter activity interaction Z-score,[2]; [18],-0.282 ± 0.11
same,promoter activity interaction Z-score,[2]; [19],-0.114 ± 0.18
same,promoter activity interaction Z-score,[2]; [20],1.2 ± 0.98
same,promoter activity interaction Z-score,[2]; [21],5.2 ± 2.7
same,promoter activity interaction Z-score,[2]; [22],0.0504 ± 0.67
same,promoter activity interaction Z-score,[2]; [23],1.48 ± 0.89
same,promoter activity interaction Z-score,[3]; [8],-0.408 ± 0.09
same,promoter activity interaction Z-score,[3]; [9],0.0296 ± 0.17
same,promoter activity interaction Z-score,[3]; [10],0.145 ± 0.073
same,promoter activity interaction Z-score,[3]; [11],-0.147 ± 0.056
same,promoter activity interaction Z-score,[3]; [12],0.134 ± 0.14
same,promoter activity interaction Z-score,[3]; [13],0.213 ± 0.017
same,promoter activity interaction Z-score,[3]; [14],0.0635 ± 0.05
same,promoter activity interaction Z-score,[3]; [15],-0.119 ± 0.12
same,promoter activity interaction Z-score,[3]; [16],0.284 ± 0.49
same,promoter activity interaction Z-score,[3]; [17],0.421 ± 0.17
same,promoter activity interaction Z-score,[3]; [18],0.245 ± 0.24
same,promoter activity interaction Z-score,[3]; [19],0.14 ± 0.16
same,promoter activity interaction Z-score,[3]; [20],1.5406 ± 0.00073
same,promoter activity interaction Z-score,[3]; [21],0.113 ± 0.18
same,promoter activity interaction Z-score,[3]; [22],-0.174 ± 0.2
same,promoter activity interaction Z-score,[3]; [23],1.4 ± 0.62
same,promoter activity interaction Z-score,[4]; [8],0.0673 ± 0.21
same,promoter activity interaction Z-score,[4]; [9],-0.291 ± 0.042
same,promoter activity interaction Z-score,[4]; [10],0.21 ± 0.083
same,promoter activity interaction Z-score,[4]; [11],-0.226 ± 0.19
same,promoter activity interaction Z-score,[4]; [12],0.318 ± 0.29
same,promoter activity interaction Z-score,[4]; [13],-0.339 ± 0.52
same,promoter activity interaction Z-score,[4]; [14],0.165 ± 0.0019
same,promoter activity interaction Z-score,[4]; [15],0.0876 ± 0.53
same,promoter activity interaction Z-score,[4]; [16],-0.446 ± 0.54
same,promoter activity interaction Z-score,[4]; [17],-1.53 ± 0.12
same,promoter activity interaction Z-score,[4]; [18],-1.13 ± 0.89
same,promoter activity interaction Z-score,[4]; [19],-0.424 ± 0.61
same,promoter activity interaction Z-score,[4]; [20],-1.63 ± 0.2
same,promoter activity interaction Z-score,[4]; [21],-1.87 ± 0.17
same,promoter activity interaction Z-score,[4]; [22],-2.05 ± 0.56
same,promoter activity interaction Z-score,[4]; [23],-1.87 ± 0.47
same,promoter activity interaction Z-score,[5]; [8],0.51 ± 0.35
same,promoter activity interaction Z-score,[5]; [9],0.679 ± 0.23
same,promoter activity interaction Z-score,[5]; [10],1.25 ± 0.25
same,promoter activity interaction Z-score,[5]; [11],0.985 ± 1.4
same,promoter activity interaction Z-score,[5]; [12],1.19 ± 0.16
same,promoter activity interaction Z-score,[5]; [13],1.57 ± 0.17
same,promoter activity interaction Z-score,[5]; [14],1.21 ± 0.23
same,promoter activity interaction Z-score,[5]; [15],1.76 ± 1.1
same,promoter activity interaction Z-score,[5]; [16],0.92 ± 0.12
same,promoter activity interaction Z-score,[5]; [17],1.41 ± 0.34
same,promoter activity interaction Z-score,[5]; [18],1.08 ± 0.13
same,promoter activity interaction Z-score,[5]; [19],1.88 ± 0.47
same,promoter activity interaction Z-score,[5]; [20],2.49 ± 0.18
same,promoter activity interaction Z-score,[5]; [21],2.71 ± 1.5
same,promoter activity interaction Z-score,[5]; [22],2.7 ± 1.2
same,promoter activity interaction Z-score,[5]; [23],2.56 ± 1.5
same,promoter activity interaction Z-score,[6]; [8],-0.136 ± 0.025
same,promoter activity interaction Z-score,[6]; [9],-0.0396 ± 0.014
same,promoter activity interaction Z-score,[6]; [10],0.132 ± 0.012
same,promoter activity interaction Z-score,[6]; [11],-0.0347 ± 0.41
same,promoter activity interaction Z-score,[6]; [12],0.0479 ± 0.082
same,promoter activity interaction Z-score,[6]; [13],-0.0499 ± 0.0013
same,promoter activity interaction Z-score,[6]; [14],0.0442 ± 0.016
same,promoter activity interaction Z-score,[6]; [15],0.0803 ± 0.2
same,promoter activity interaction Z-score,[6]; [16],-0.193 ± 0.16
same,promoter activity interaction Z-score,[6]; [17],-0.125 ± 0.18
same,promoter activity interaction Z-score,[6]; [18],0.00176 ± 0.065
same,promoter activity interaction Z-score,[6]; [19],0.0899 ± 0.22
same,promoter activity interaction Z-score,[6]; [20],-0.00867 ± 0.13
same,promoter activity interaction Z-score,[6]; [21],-0.000878 ± 0.32
same,promoter activity interaction Z-score,[6]; [22],-0.0162 ± 0.056
same,promoter activity interaction Z-score,[6]; [23],0.304 ± 0.35
same,promoter activity interaction Z-score,[7]; [8],0.183 ± 0.43
same,promoter activity interaction Z-score,[7]; [9],0.192 ± 0.74
same,promoter activity interaction Z-score,[7]; [10],0.95 ± 0.16
same,promoter activity interaction Z-score,[7]; [11],-0.793 ± 0.74
same,promoter activity interaction Z-score,[7]; [12],0.878 ± 0.85
same,promoter activity interaction Z-score,[7]; [13],1.47 ± 0.72
same,promoter activity interaction Z-score,[7]; [14],0.512 ± 0.0012
same,promoter activity interaction Z-score,[7]; [15],0.453 ± 0.65
same,promoter activity interaction Z-score,[7]; [16],0.713 ± 0.2
same,promoter activity interaction Z-score,[7]; [17],1.93 ± 0.4
same,promoter activity interaction Z-score,[7]; [18],1.26 ± 0.14
same,promoter activity interaction Z-score,[7]; [19],0.497 ± 0.4
same,promoter activity interaction Z-score,[7]; [20],1.73 ± 1.4
same,promoter activity interaction Z-score,[7]; [21],0.8 ± 2.4
same,promoter activity interaction Z-score,[7]; [22],2.44 ± 0.49
same,promoter activity interaction Z-score,[7]; [23],2 ± 0.17
